Over roughly 39,000 sequences, “fluorescence intensity (a.u.)” has its median near 4,300; the highest 2% begin near 39,000. For the sample, the highest values were picked, then their nearest neighbours and some sequences at random.

This assay has as its target T1, OsSMF1 (Oryza sativa, UniProt Q6ZLB0 1-436).
T1 sequence: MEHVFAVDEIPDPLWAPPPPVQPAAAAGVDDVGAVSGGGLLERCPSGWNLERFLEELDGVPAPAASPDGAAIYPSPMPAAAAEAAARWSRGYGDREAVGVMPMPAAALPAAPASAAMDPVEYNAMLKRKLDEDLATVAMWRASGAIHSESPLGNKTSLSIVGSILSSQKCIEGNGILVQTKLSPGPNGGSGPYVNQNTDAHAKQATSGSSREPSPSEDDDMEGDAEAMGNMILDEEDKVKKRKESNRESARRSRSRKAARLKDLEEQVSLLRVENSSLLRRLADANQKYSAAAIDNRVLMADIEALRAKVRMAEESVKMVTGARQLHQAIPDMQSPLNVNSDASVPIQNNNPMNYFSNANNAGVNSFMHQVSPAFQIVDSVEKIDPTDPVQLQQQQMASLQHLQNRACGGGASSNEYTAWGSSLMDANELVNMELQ
As to the kind of experiment: protein-binding microarray (RPBM); PBS, 2% BSA, 51.3 ng/ul salmon testes DNA, 50 uM zinc acetate, 200 nM TF, 25 C, 1 h; high values mean tight binding. As to conditions: protein: recombinant; tags: N-terminal polyhistidine and DsRed monomer fusion (pET32a); chain copies: 2; label: CyDye5-dUTP incorporated in the synthesized complementary strand; 3' TTTTT single-stranded linker to array surface; dsDNA, one strand shown. In a few lines:
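The binding signal for each feature is its fluorescence intensity in arbitrary units. An Axon 4000B scanner was used to read a custom Agilent array that had been made double-stranded with Cy5-dUTP primer extension, blocked with 2% BSA, incubated at 25 °C for 1 h with 200 nM protein in PBS, 2% BSA, salmon testes DNA and 50 µM zinc acetate, and washed. The protein was an N-terminal polyhistidine–DsRed transcription factor fusion from E. coli BL21-CodonPlus, purified on Ni–NTA.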
For the sequence “TTGTTGAACTATAGGGTAGATGTGATATGTAAGAATTGCCCGGAGTCACCTAGTGCAG”, the binding signal is 3280 fluorescence intensity (a.u.).

As for “CCGGGGTGTCAGAAATCCAGGCCCACCCGTCAGCGACGCGCGGAGTCACCTAGTGCAG”, the binding signal is 4130 fluorescence intensity (a.u.).

For the sequence “AAATCTCTCTCCACCCTTTCAGCGCGCCACGTGTCCCACACGGAGTCACCTAGTGCAG”, the binding signal was 18900 fluorescence intensity (a.u.).

As to “CAAAATACTCAAGCGGCGGCATTGTCATCTTCCTCCTCCCCGGAGTCACCTAGTGCAG”, the binding signal was 3550 fluorescence intensity (a.u.). In the case of “AATGCCAAGTGGCAGCCTATGAGCGTTTGTAGCATGCCATCGGAGTCACCTAGTGCAG” it was 41200 fluorescence intensity (a.u.). “TGCTATGCTATGGCAAGAACATCTTGAGCCATGACATCATCGGAGTCACCTAGTGCAG”: the binding signal was 4390 fluorescence intensity (a.u.). Turning to “GAGTATTTGGCATGGTTGTAGCGTTGGTGACCTGAGTCATCGGAGTCACCTAGTGCAG”, the binding signal was 7270 fluorescence intensity (a.u.). The result for “TCTGTTTAGTTACATCACTGATGGTCTTGATTTCGCAGTGCGGAGTCACCTAGTGCAG” reads 4040 fluorescence intensity (a.u.); that for “CTGCACTACGCCGCAGACGAACTGACGTGGTCGTATAAAACGGAGTCACCTAGTGCAG”, 5790 fluorescence intensity (a.u.). With “CCCTGGGTGGTTTTGGAGGTGGTTTTGGTTGACGTGGCGCCGGAGTCACCTAGTGCAG”, the binding signal was 21400 fluorescence intensity (a.u.). The result for “GGTCAAGAGCGCATCCAGCATGTCGTCGTGTACCTGACCGCGGAGTCACCTAGTGCAG” reads 3720 fluorescence intensity (a.u.); that for “TTAACGTGTACCACTACATGCATGCAGTGACGACAGTCAGCGGAGTCACCTAGTGCAG”, 3150 fluorescence intensity (a.u.); that for “AGTAGTATTGGCTTGGGGTGTTGCCACGTCATCACCTGGTCGGAGTCACCTAGTGCAG”, 55000 fluorescence intensity (a.u.). As for “AGATTTTGGGTGTGTTTGGTTGCTTGCATTGTTTTAGTCTCGGAGTCACCTAGTGCAG”, the binding signal is 3300 fluorescence intensity (a.u.). In the case of “GGCAGCTTGGTGCGGGAGAGAGGCGGCGGCGAAGGGGAGACGGAGTCACCTAGTGCAG” it was 41900 fluorescence intensity (a.u.); in that of “CAAACTGCAACTCCAATATCACATTTTCTTTCTCTTTTCCCGGAGTCACCTAGTGCAG”, 19700 fluorescence intensity (a.u.).

Turning to “TCTTCCAAATGAACTGGCAATATACTTGTACACGTTCTGTCGGAGTCACCTAGTGCAG”, the binding signal is 3190 fluorescence intensity (a.u.).

Regarding “CCTAAATAAGCTAGCAAAATAGCCAATGCCAGCCAATATTCGGAGTCACCTAGTGCAG”, the binding signal was 28300 fluorescence intensity (a.u.). The result for “TCACCCCTGAGAAAGACACGTCTTTCTGGTTTAATCCATTCGGAGTCACCTAGTGCAG” reads 3620 fluorescence intensity (a.u.); that for “TGGTGCGCTCGTTAAGCCAGCTCGGTTTATGTTAGATCATCGGAGTCACCTAGTGCAG”, 3210 fluorescence intensity (a.u.); that for “TTAAATTTGAAACAGTTTGACTTTGACCAGTCAAAGTCTTCGGAGTCACCTAGTGCAG”, 8060 fluorescence intensity (a.u.). In the case of “GTCAAAGTTATAAAAGTTTGACCTCAACTTTGTCCAAAACCGGAGTCACCTAGTGCAG” it was 24200 fluorescence intensity (a.u.). The result for “CGCGCGAGTGCTAGGAAGCTGAGTCACGCCCGCCCTCCTCCGGAGTCACCTAGTGCAG” reads 10700 fluorescence intensity (a.u.); that for “ACACTAATTTCAAGGTTGCTCGTGAGTCATAATCCTGACGCGGAGTCACCTAGTGCAG”, 7720 fluorescence intensity (a.u.); that for “ATTTCTACCTGACGAAGTGACGATGCACTAGCCAGCTACTCGGAGTCACCTAGTGCAG”, 3900 fluorescence intensity (a.u.). Regarding “CGCACGATGATCATGTGTTGGTGTTGGCATGCAATGCAACCGGAGTCACCTAGTGCAG”, the binding signal was 3780 fluorescence intensity (a.u.).

Turning to “ATATGGCATACATGAGAATTTAGAGAATTTACCATCAAATCGGAGTCACCTAGTGCAG”, the binding signal was 45500 fluorescence intensity (a.u.).

Regarding “GAGCTCCGACGAGCACCTCCCTGAAGCGTGGCAGGTCGAGCGGAGTCACCTAGTGCAG”, the binding signal was 3900 fluorescence intensity (a.u.). The result for “GCACATCGCGCTCGCCGAAGCAGAACCACGCGGCCACCGGCGGAGTCACCTAGTGCAG” reads 3240 fluorescence intensity (a.u.); that for “ATCGCGCATCCACTCCACACCACACGCTTCACTGGTTCCGCGGAGTCACCTAGTGCAG”, 3870 fluorescence intensity (a.u.); that for “CTCGCTGCTTCGCCCGCCACGTCACCCTCCTCCTCCTCCCCGGAGTCACCTAGTGCAG”, 62000 fluorescence intensity (a.u.).

As to “ACCATGGTCTAACCTACGTGGCATGCCACGTGTGCGTGTGCGGAGTCACCTAGTGCAG”, the binding signal was 56000 fluorescence intensity (a.u.).

In the case of “AACTTTCATAAGCAAAATATCAAACGACTTATAATTTTATCGGAGTCACCTAGTGCAG”, the binding signal is 26300 fluorescence intensity (a.u.). The result for “TACACACCATAATTGAAGTATTGAGTCACACATAATTGAACGGAGTCACCTAGTGCAG” reads 3220 fluorescence intensity (a.u.). Regarding “TTAACTCGGTCTTCATCCTGTGTGACGCCTACGATACAACCGGAGTCACCTAGTGCAG”, the binding signal is 4380 fluorescence intensity (a.u.). For “CTGAATTTAGACACCTCAGCGCCACGTCAACTGGCGCTGACGGAGTCACCTAGTGCAG”, the binding signal is 18400 fluorescence intensity (a.u.). In the case of “GCATGTTTTGAGTTTGAAAGTTTTAAATTTTGAGTTGAAACGGAGTCACCTAGTGCAG” it was 50200 fluorescence intensity (a.u.).

Take “TGCTGCCTTTATCATCACCAAGAGCCACTACCTTGCCTTACGGAGTCACCTAGTGCAG”: the binding signal is 4370 fluorescence intensity (a.u.).

As to “TGGATATACATATGCCATGTCGATTTTGTGCCGAAGTGGACGGAGTCACCTAGTGCAG”, the binding signal is 3330 fluorescence intensity (a.u.).

In the case of “GGTCTTGGTAGCCACCGTGTACGGCCTCTGCGGCATGCAGCGGAGTCACCTAGTGCAG”, the binding signal was 3770 fluorescence intensity (a.u.). The result for “AATGAAATTAAACACACCCAACAAAATAAAAGACCAAACCCGGAGTCACCTAGTGCAG” reads 3140 fluorescence intensity (a.u.); that for “AGCAAACATAATTAACATATATATAATAAAGCTCAAAGAGCGGAGTCACCTAGTGCAG”, 3780 fluorescence intensity (a.u.); that for “ATGAACATATTTCAATCGTTCAGTACCTTCAAGCCACAGGCGGAGTCACCTAGTGCAG”, 39800 fluorescence intensity (a.u.).
